The record followed here is PubChem BioAssay AID1272365 (Small Molecule Screening Facility, UW Madison, 2018).

“And” between values parts separate entries of the source, which are not always exact repeats. Equal values may be shown once. The whole screen tested about 430,000 compounds, of which about 2,600 (0.6%) were called active. This is one part of a sample in which actives are shown more often than they occur. Unmarked numbers belong to inactive results. Rule as the data show it: active = inhibition mostly above about 37% (no sharp cut-off); inactive = mostly below about 20%.

In general, inhibition refers to the change of the read-out against control, counted positive when it falls.

This experiment has as its system PriA–SSB C-terminal tail interaction (Klebsiella pneumoniae). Put plainly: blocks PriA binding to SSB C-terminal tail, primary screen, biochemical, AlphaScreen (AID 1272365).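 As to inhibition: plate controls were negative control peptide for no effect and reference peptide for full effect.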 The note with it: AlphaScreen SSBct-PriA binding, biotinylated peptide; at 33 µM, hits give high values.
Take `CCSc1nnc(NC(=O)CSc2nnc(CNC(=O)c3cccs3)o2)s1`: the inhibition was -13%.
The value for `Cc1cc(-c2nnc(NC(=O)c3ccc(C(=O)c4ccccc4)cc3)o2)nn1C` was 3%.
Then `O=C(Oc1ccccc1[N+](=O)[O-])N(c1ccccc1)c1ccccc1`, with 39% (active); and `CCOc1ccc2nc(N(Cc3ccncc3)C(=O)Cc3ccc(F)cc3)sc2c1`, with 13%; and `Cc1nc2oc(-c3ccccc3)nc2cc1NC(=O)c1cc(=O)c2ccccc2o1`, with -8%.
Then `COc1c2ccc(C(=O)NCC3CCCN3c3nc4ccccc4o3)cc2nn1C` (stereo not given), with -11%; and `O=C(Nc1nc2ccccc2s1)C(=O)NC1CC1`, with 3%.
On to `CCc1nc(-c2ccc(N3CCN(C(=O)c4cc5cccc(OC)c5o4)CC3)nc2)no1`, for which the inhibition was -1%.
Then `CCC1SC(=S)N(C)C1=O` (stereo not given), with -17%; and `COc1ccc(OCC(=O)NN=C(C)CC(=O)Nc2ccc(OC)cc2[N+](=O)[O-])cc1`, with -8.04%; and `O=C(NCC(O)(c1ccccc1)C(F)(F)F)C(=O)Nc1ccccc1` (stereo not given), with -3%.
The value for `Cc1c(CCOC(=O)C23CC4CC(CC(C)(C4)C2)C3)sc[n+]1Cc1ccc([N+](=O)[O-])cc1` was 39% (active); that for `CCOC(=O)CSc1nc2cc(OC)c(OC)cc2c2nc(CCn3nc(C)cc3C)nn12` was 3%.
As to `COC(=O)C1CCN(C(=O)C(=O)c2c[nH]c3ccccc23)CC1`, the inhibition is 6%.
The value for `CC(C)C(=NNc1ccccc1[N+](=O)[O-])c1ccccc1` was 64.3% (active); that for `NC(=O)C1CCN(C(=O)N[C@H]2CC(=O)N(c3ccc(F)cc3)C2)CC1` was 2%; that for `O=C(NCc1cncc(-c2cccs2)c1)c1ccc2ncsc2c1` was -4%.
The value for `O=[N+]([O-])c1cc(S(=O)(=O)N2CCCC2)ccc1NN=C1CCCC1` was 11.5%.
The value for `COc1ccc(OCC(O)CNc2ccc(C)cc2)cc1` (stereo not given) was 36% (active); that for `NC(=O)c1ccccc1NC(=O)c1cccn(Cc2cccc(F)c2)c1=O` was 4%; that for `CN1CCN(c2nc3ccc(NC(=O)c4ccc5c(c4)OCO5)cc3s2)CC1` was -2%.
For `Cc1cc(C)c(C#N)c(SCCC(=O)NCCc2ccccc2)n1`, the inhibition is 0%.
The value for `O=C(CCN1CCOCC1)N1N=C(c2ccccc2)CC1c1cccc([N+](=O)[O-])c1` (stereo not given) was 8%.
The value for `COc1ncc(NC(=O)Nc2ccc(C)c(Cl)c2)c(N(C)C)n1` was 10%; that for `CCc1ccc(S(=O)(=O)NN=Cc2ccc3c(c2)OCO3)cc1` was -15.4%.
Take `C=CC(=O)Nc1ccc(Nc2ccnc(Nc3ccc(N4CCN(C)CC4)cc3)n2)cc1`: the inhibition was 56.7% (active).
Then `O=C(c1ccc(-c2cccs2)cc1)N1CC(Oc2nccs2)C1`, with -9%; and `Cn1c(-c2ccc(F)cc2)cnc1SCC(=O)NNC(=O)Cc1ccccc1`, with -3.92%; and `CCC(=O)Nc1c(C)nc2scc(C)n2c1=O`, with 13%.
As for `COCCN1CCCc2ccc(NS(=O)(=O)c3ccc(C)c(Cl)c3)cc21`, the inhibition was 54% (active).
Then `CCn1cc(NC(=O)N2CCCc3ccccc32)c2ccccc21`, with 2%.
For the compound `O=C(NCc1cccs1)C(=O)Nc1cccc(F)c1`, the inhibition is -15%.
Take `c1ccc(-c2ccc(-c3csc4ncnc(N5CCCCCC5)c34)cc2)cc1`: the inhibition is -3%.
Then `Cn1ccnc1S(=O)(=O)C1CCN(C(=O)c2ccc3nsnc3c2)CC1`, with -12%; and `Cc1c(NC(=O)CSc2cccc3cccnc23)c(=O)n(-c2ccccc2)n1C`, with 96% (active); and `Cc1cc(F)ccc1S(=O)(=O)N1CCCOC1CNC(=O)C(=O)NCCC1=CCCCC1` (stereo not given), with 2.41%.
The value for `O=C(O)c1cc(Br)cs1` was -5%; that for `CC(=O)Nc1ccc(N2C(=O)c3cccc4cccc(c34)C2=O)cc1` was 5%.
Regarding `C/C(=N/N=C1/NC(=O)CS1)c1ccccc1`, the inhibition is -2%.
The value for `Cc1c(C(=O)Nc2nc(-c3ccccn3)cs2)cccc1[N+](=O)[O-]` was 25.8%; that for `CCN(CC)c1ccc(C=NNS(=O)(=O)c2cccc([N+](=O)[O-])c2)cc1` was 46.5% (active); that for `O=C(NCc1cccs1)NCc1cccnc1-c1ccsc1` was -6%.
Then `O=C(Nc1nc(-c2ccc(Cl)cc2Cl)cs1)c1ccc(N2C(=O)CCC2=O)cc1`, with 64% (active); and `O=C(c1ccccc1F)N1CCN(c2ccc(-c3cccnc3)nn2)CC1`, with -8% and -16%.
The value for `CCOCC(=O)NCc1ccc2c(c1)cc(C)n2C` was 0.95%.
Regarding `COc1ccc(-n2nnc(C(=O)OCc3ccccc3C)c2C)cc1`, the inhibition was -5%.
The value for `COc1cc(CO)ccc1OCC(=O)Nc1cccc2ccccc12` was -4.4%; that for `Cc1ccc(C(=O)Oc2ccc(C(=S)N3CCOCC3)cc2)cc1` was -12.7%.
Turning to `O=C(c1cccs1)c1ccc(CNS(=O)(=O)CCOc2ccccc2)s1`, the inhibition is -4%.
For the compound `CCN(CC)CCC(c1ccc2c(c1)OCO2)c1c(OC)cc(OC)c2c(-c3ccccc3)cc(=O)oc12` (stereo not given), the inhibition was 24.5%.
Consider `CCCN1CCCc2cc(CCNC(=O)CCC3CCCC3)ccc21`, for which the inhibition was 63% (active).
Then `CN(c1ccccc1)c1ccc([N+](=O)[O-])c2nonc12`, with 32.9%; and `COc1ccc(-c2ccc(CCC(=O)O)n2NC(=O)c2ccc(C(C)(C)C)cc2)cc1`, with -5.78%; and `O=S(=O)(CCc1ccccc1)NCC(O)c1ccoc1` (stereo not given), with -25%.
Then `Cc1ccc2c(c1)C1CN(C)CCC1N2S(=O)(=O)c1ccc(Oc2ccc([N+](=O)[O-])cc2)cc1` (stereo not given), with 17.5%.
Then `Nn1c(SCC(=O)NC2CCCCC2)nnc(CCC(=O)O)c1=O`, with -5%; and `COc1ccc(C(=O)NN=C(c2ccccc2)c2ccccn2)cc1`, with -7.73%.
Turning to `Cc1ccc(/C=C/S(=O)(=O)N2CC(S(=O)(=O)c3ccc(F)cc3)C2)cc1`, the inhibition is -9%.
Then `COc1ccccc1NC(=O)CC(C)=NNC(=O)c1ccccn1`, with -3.2%; and `CSc1ccc(C=NNC(=O)CNc2ccc3ccccc3c2)cc1`, with 47.7% (active).
The value for `O=C(NCCc1ccccc1)c1csc(Nc2ccccc2)n1` was 7%.
Then `Cc1cc(NC(=O)C(C)(C)CCl)n(-c2ncnc3c2cnn3-c2cccc(C)c2C)n1`, with 11%; and `CN(C)CCN(C(=O)c1cc2cc([N+](=O)[O-])ccc2s1)c1nc2cc3c(cc2s1)OCO3`, with 28%; and `COc1ccc(Br)c(C(=O)NCCCc2cnoc2)c1`, with 4%.
On to `NC(=NOC(=O)c1ccc(=O)n(Cc2ccccc2)c1)c1ccccn1`, for which the inhibition is 3.95%.
The value for `Cc1ccc(SCCC(=O)Nc2cccc(Cl)c2Cl)cc1` was -17% and -19%.
The value for `Cc1ccc2c(c1)C1CN(C)CCC1N2S(=O)(=O)c1cccc(F)c1` (stereo not given) was 39.2% (active); that for `COC(=O)c1sccc1S(=O)(=O)NCc1ccc(C(=O)c2ccco2)s1` was -24%; that for `COC(=O)c1c(NC(=O)c2cc(C)no2)sc2c1CCCC2` was 0%.
Then `O=C(NCc1cccnc1-c1cccs1)c1ccccn1`, with -5%; and `COc1ccc(NC(=O)Nc2nnc(SCC(=O)Nc3cccc([N+](=O)[O-])c3)s2)cc1`, with -16%; and `CCCN1CCCc2cc(CCNC(=O)c3ccco3)ccc21`, with 56% (active).
As for `COc1ccccc1CCNC(=O)CSc1ccc(-c2ccccn2)nn1`, the inhibition was 81.7% (active).
Then `CS(=O)(=O)N1CCC(CNC(=O)c2cc3ccccc3o2)CC1`, with -23%; and `O=C(NCCCn1ncccc1=O)c1cccc(C(F)(F)F)c1`, with -10%.
Then `Cc1ccc(S(=O)(=O)Nc2c(S(=O)(=O)c3ccccc3)c3nc4ccccc4nc3n2Cc2ccccc2)cc1`, with 34.2%.
The value for `O=C(Nc1nnc(C2CCCO2)o1)c1cc2ccccc2oc1=O` (stereo not given) was 4%; that for `O=C(Cn1nc(-c2ccc(F)cc2)c2sc(N3CCCC3)nc2c1=O)NCc1ccccc1Cl` was -4%.
As to `O=C(NN=Cc1cc(Cl)cc([N+](=O)[O-])c1O)c1cccc(S(=O)(=O)N2CCOCC2)c1`, the inhibition is 41.7% (active).
Then `CC1Nc2ncnn2C(c2ccccc2)C1C(=O)Nc1ccccc1` (stereo not given), with -3%.
Then `Cn1c(Nc2ccccc2)cc(=O)n(C)c1=O`, with 43.6% (active).
As for `CCCN(CCC)C(=O)Cn1c(=O)c2ccccc2n2c(=S)sc(-c3cccc(C)c3)c12`, the inhibition was 7%.
Turning to `Cn1nnc2c(N3CC(C(=O)Nc4ccc5cn[nH]c5c4)C3)ncnc21`, the inhibition is 2%.
The value for `CC(=O)[C@@H](C(=O)N(C)C)n1cnc2c(cnn2-c2cccc(Cl)c2)c1=O` was -12%; that for `COc1ccc(S(=O)(=O)N2CCOCC2)cc1NC(=O)CSc1cc(C)ccc1C` was 49.7% (active).
The value for `Cc1cc(NC(=O)CSc2nnc(CNC(=O)c3cccs3)o2)no1` was -5%; that for `O=C(Nc1nncs1)c1ccc(S(=O)(=O)NC2CC2)cc1` was 0% and -28%.
Regarding `Cc1cc(=O)n(C)c(=O)n1CCCNc1ccccc1`, the inhibition was -14.1%.
For the compound `Cc1ccnc(N/C=C(/NC(=O)c2ccccc2)C(=O)N/N=C/c2ccc(Cl)cc2)n1`, the inhibition result was “inactive”.
`CCc1nc2ccccc2c(=O)n1N=Cc1ccc(OC)cc1`: the inhibition is 4.76%.
The value for `CN1CCCc2cc(CCNC(=O)C(=O)Nc3ccc4c(c3)OCCO4)ccc21` was -11%.
On to `CCOC(=O)CSc1ncc(-c2ccc(OC)cc2)n1-c1ccccc1C`, for which the inhibition was 53% (active).
The value for `CCC(C)c1ccccc1N1CC(C(=O)N2CCN(S(=O)(=O)c3ccc(F)cc3)CC2)CC1=O` (stereo not given) was 44% (active).
The value for `O=C(c1cc2ccccc2o1)N1CCN(C(=O)C2CC2c2ccccc2)CC1` (stereo not given) was 2%; that for `CCCCCCCCn1c(NS(=O)(=O)c2ccc(Cl)cc2)c(S(=O)(=O)c2ccccc2)c2nc3ccccc3nc21` was 49.6%.
